Test results from PubChem BioAssay AID588430 (Broad Institute, 2011).
Entries with a potency or affinity are not part of this list. Results filed as inconclusive are left out. Active and inactive are the calls of the source.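 Rule for the calls: active = compound whose fitted half-maximal inhibition concentration is at most triple the top dose in every replicate run; inconclusive = runs disagree, or flat partial inhibition, or poor curve fit; inactive = every run inactive: flat, opposite effect, or too weak.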

target: Cyclin-dependent kinase 5 activator 1 (Homo sapiens) + Cyclin-dependent kinase 5 (Homo sapiens) (UniProt Q15078+Q00535); assay: CDK5-p25 kinase inhibitors, specificity check, dose response, selectivity assay for GSK-3 alpha inhibitor project, biochemical, microfluidic mobility shift, dry powder (AID 588430); settings: Caliper mobility shift, peptide conversion; series mostly up to 35 µM
Sequence (Q00535 whole entry, looked up): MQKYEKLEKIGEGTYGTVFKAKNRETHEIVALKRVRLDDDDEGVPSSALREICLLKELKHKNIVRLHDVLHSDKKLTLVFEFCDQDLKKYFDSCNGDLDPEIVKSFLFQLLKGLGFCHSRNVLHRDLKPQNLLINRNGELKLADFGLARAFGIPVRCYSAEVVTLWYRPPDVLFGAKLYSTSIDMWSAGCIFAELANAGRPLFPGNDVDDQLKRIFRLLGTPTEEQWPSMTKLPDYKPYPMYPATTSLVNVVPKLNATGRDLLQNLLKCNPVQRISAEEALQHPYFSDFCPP
Sequence (Q15078 whole entry, looked up): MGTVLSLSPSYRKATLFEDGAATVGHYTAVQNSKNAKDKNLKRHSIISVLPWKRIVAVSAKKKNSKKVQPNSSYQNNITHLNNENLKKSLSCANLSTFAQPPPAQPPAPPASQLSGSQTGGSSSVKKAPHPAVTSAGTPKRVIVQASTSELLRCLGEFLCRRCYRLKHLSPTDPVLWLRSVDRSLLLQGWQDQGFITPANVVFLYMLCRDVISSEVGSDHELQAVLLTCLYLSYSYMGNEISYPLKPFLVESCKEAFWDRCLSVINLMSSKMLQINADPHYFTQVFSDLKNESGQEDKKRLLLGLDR

outcome, inactive:
O=C(Nc1ccsc1C(=O)NC1CCCCC1)c1ccc(F)cc1, CCOC(=O)c1ccc2ncc(C(=O)OCC)c(Nc3ccc(N4CCOCC4)cc3)c2c1, Nc1nonc1-n1nnc(C(=O)N/N=C/c2ccccc2Cl)c1CN1CCOCC1, Fc1ccc(CSc2nnc(-c3ccncc3)o2)cc1, Nc1nc(NCCCN2CCOCC2)nc(Nc2cccc(Cl)c2)c1[N+](=O)[O-], COc1ccc(OC)c(/C=N/NC(=O)c2nnn(-c3nonc3N)c2-c2cccs2)c1, c1ccc(-c2nc(NCCCn3ccnc3)c3ccccc3n2)cc1, CN(C)Cc1c(C(=O)N/N=C/c2ccncc2)nnn1-c1nonc1N
